Source: PubChem BioAssay AID504773 (Broad Institute, 2011)
Potency and affinity values are given separately. Activity calls are given as the source filed them.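 How the source made its calls: active means polarization signal falls with dose and the fitted half-maximal concentration is at or below ten times the sample's top valid dose; inconclusive means flat curve at 30 to 70% inhibition, or poor fit; inactive means signal rises, flat within 30%, or potency beyond limit.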

These molecules were tested against Golgi-associated PDZ and coiled-coil motif-containing protein (Homo sapiens) (UniProt Q9HD26) (assay: potency against CAL PDZ-peptide interaction – biochemical, fluorescence polarization, Cerulean-tagged CAL PDZ, cherry-picks, dose response (AID 504773)). Conditions: CAL PDZ-peptide binding, 1 h; series mostly up to 50 µM.
For O=C(Nc1nccs1)c1ccc(F)c(S(=O)(=O)N2CCOCC2)c1, the outcome was “inactive”.
In the case of CC(C)CNC(=O)COC(=O)CCC(=O)c1ccc(Cl)cc1, the outcome is reported as “inactive”.
With O=C(Cc1ccccc1)NN=C1CCCC1 the outcome was “inactive”.
COc1cc(C(=O)NC(C)CCc2ccccc2)cc(OC)c1OC (stereo unspecified) was tested, and the outcome was “inactive”.
O=C(Nc1ccc([N+](=O)[O-])cc1)Nc1cnccn1 was tested, and the outcome was “inactive”.
With CN(c1nc(-c2ccc(Br)cc2)cs1)C1CCS(=O)(=O)C1 (stereo unspecified) the outcome was “inactive”.
O=C1c2ccccc2C(O)N1c1ccccc1 (stereo unspecified) was tested, and the outcome was “inactive”.
O=C1CSC(=Nc2ccccc2Cl)N1 was tested, and the outcome was “inactive”.
With C/C(CC(=O)Nc1ccc(C)c(Cl)c1)=N\NC(=O)Cc1cnc(N)s1 the outcome was “inactive”.
CC1=C(C#N)C(=O)NC(=O)/C1=C\c1ccc(-c2cc(C)c(C)cc2[N+](=O)[O-])o1 was tested, and the outcome was “inactive”.
COc1ccc(C(=O)Nc2nccs2)cc1 was tested, and the outcome was “inactive”.
CCCOc1ccc(CC(=O)N/N=C\c2ccc(F)cc2)cc1 was tested, and the outcome was “inactive”.
O=C1c2ccccc2C(=O)N1CSc1nnnn1-c1ccccc1 was tested, and the outcome was “inactive”.
For CCCCN1CC(O)=C(c2nc(-c3ccc(Cl)cc3)cs2)C1=N, the outcome was “inactive”.
With CN1CCN(c2ccccc2NC(=O)c2ccc(N3CCCC3)c([N+](=O)[O-])c2)CC1 the outcome was “inactive”.
With CCCn1cnc2c(SCCc3ccccc3)nc(N)nc21 the outcome was “inactive”.
With Cc1ccc(CN2CCN(Cc3nc4ccccc4nc3C)CC2CCO)cc1 (stereo unspecified) the outcome was “inactive”.
COc1cc(S(=O)(=O)n2nc(C)cc2C)ccc1Cl was tested, and the outcome was “inactive”.
COc1ccc(/C=N/N2CCN(c3ccccc3OC)CC2)cc1Br was tested, and the outcome was “inactive”.
Cn1c(=O)c2c(nc(SCC(=O)NCC3CCCO3)n2Cc2ccc(F)cc2)n(C)c1=O (stereo unspecified) was tested, and the outcome was “inactive”.
For Cc1cc(C)c(OCC(=O)OC(C)C(=O)NC2CC2)c(C)c1 (stereo unspecified), the outcome was “inactive”.
With O=C(CSc1nccc(=O)[nH]1)Nc1ccc(Oc2ccccc2)cc1 the outcome was “inactive”.
With CC(=O)Nc1cccc(NC(=O)CSc2nnc(NC(=O)c3ccco3)s2)c1 the outcome was “inactive”.
In the case of COc1ccc(C(C)=O)cc1COC(=O)CNC(=O)c1ccccc1F, the outcome is reported as “inactive”.
With O=C(c1cc(Br)ccc1Cl)N1CCN(c2ccccn2)CC1 the outcome was “inactive”.
O=C(CCN1C(=O)c2ccccc2C1=O)CN1CCOCC1 was tested, and the outcome was “inactive”.
With CN(C)c1ccc(P(=O)(OC2CCCCC2)C(O)c2cccnc2)cc1 (stereo unspecified) the outcome was “inactive”.
With Cc1ccc(-c2[nH]c3ccccc3c2SCCN)cc1 the outcome was “inactive”.
For O=C(NCc1ccccc1Cl)C1CC(=O)N(Cc2ccccc2)C1 (stereo unspecified), the outcome was “inactive”.
In the case of CSc1cccc(NC(=O)N2CCCC(CNS(=O)(=O)Cc3ccccc3)C2)c1 (stereo unspecified), the outcome is reported as “inactive”.
For COC(=O)c1ccccc1NC(=O)n1cc(C)cn1, the outcome was “inactive”.
With Cn1c(CNC(=O)OC(C)(C)C)n[nH]c1=S the outcome was “inactive”.
With Cc1ccc(S(=O)(=O)N2CCN(C(=O)c3cc(=O)c4ccccc4o3)CC2)cc1 the outcome was “inactive”.
For O=C(NCC(=O)N1CCC(N2CCCCC2)CC1)C1CCCCC1, the outcome was “inactive”.
CCOC(=O)NC(=O)COC(=O)CCCSc1nc2ccccc2s1 was tested, and the outcome was “inactive”.
In the case of CCc1nnc(NS(=O)(=O)c2ccc(NC(=O)CCC(=O)O)cc2)s1, the outcome is reported as “inactive”.
